Results: PubChem BioAssay

Experiment: E. coli acrAB mutant growth effects, primary screen, E. coli filamentation inducers, strain DRC39, OD650, 48 h (AID 1179);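 also: screen aims at cell division blockers that make cells filament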
Settings: E. coli DRC39 delta-acrAB growth, higher = more signal, called active from +8 up or from −8 down

z-score, inactive:
CC1CC/C=C\[C@H]2OC34C=CCN(c5ccc6ccccc6c5)C(=O)[C@H]3N(CCCCCO)C(=O)[C@@H]4C2C(=O)O1 (stereo partly specified) 0.312, CN1C(=O)C2C=CC(C(O)C(C)(C)C)N(Nc3ccccc3)C2C1=O (stereo unspecified) 0.108, Cc1ccc(S[C@]2(C(=O)NCCCN(C)C)CC(=O)N(Cc3ccccc3)[C@@H]2c2ccc(CO)cc2)cc1 -0.435, O=C1O[C@H](c2ccccc2)[C@H](c2ccccc2)N2[C@H]1[C@@H](C(=O)NC[C@H](O)c1ccccc1)[C@]1(C(=O)Nc3ccc(C#CC4=CCCCC4)cc31)[C@H]2c1ccc(O)cc1 0.165, O=C(CS)NCCCCCNC(=O)[C@H]1C[C@H]2C(=O)N[C@@H](Cc3ccccc3)C(=O)N2[C@H]1c1cccc(OCCO)c1 1.68, CCCC[C@H]1OB(O)C[C@H]2C1=C(COc1ccccc1)C[C@H]1C(=O)N(Cc3ccccc3)C(=O)[C@H]12 -0.281, O=c1cccc(-c2cccc3ccccc23)o1 -0.0042, CCCCCN1CC=CC23O[C@@H]4C=CCCOC(=O)C4[C@H]2C(=O)N(CCCO)[C@@H]3C1=O (stereo partly specified) -0.251, CS(=O)(=O)CCOC(=O)C1=CC(c2ccc(CO)cc2)=CC(c2cccs2)N(Cc2cccc(OC(F)(F)F)c2)C=C1C(=O)OCCS(C)(=O)=O (stereo unspecified) -3.3, C#C[C@H](O[Si](C#CCCCCCC)(C(C)C)C(C)C)c1ccccc1 0.577, COc1ccc([Si](C)(C)[C@@H]2[C@@H](CCO)O[C@]3(C(=O)N(Cc4ccccc4)c4ccc(N(C=O)c5ccccc5)cc43)[C@H]2C)cc1 0.843
